# Test results published in the supplement of paper PMC10849652.
# Of roughly 7,900 targets only a part is listed; those with a hit were picked by preference. About 0.6% of all pairs of compound and target were hits. A number with no mark means an inactive call.
# Experiments:
# Experiment in all cases: log2 fold change, soluble protein after heating vs DMSO (PISA); higher = thermal stabilisation; K562 cells, 10 uM, 30 min; active = over 0.2 and 3.5 SD of the protein, either way, in both replicates (recomputed)
# [1] = compound: COC1=CC=C(C=C1)CN2C=CC3=C2C=C(C=C3)C(=O)NO
# How it was run: (§1)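 Values are thermal stability changes relative to control samples and are taken from duplicates. They are stated as log2 fold changes. Before quantification by TMTpro 16plex LC-MS/MS with equalised channel sums, K562 cells at 2×10^6 cells/mL were treated with 10 μM compound for 30 min, heated in aliquots for 3 min across 48°C-58°C, pooled, extracted in PBS with 0.5% NP-40 at 4°C, and centrifuged at 21,000xg for 90 min to give the soluble supernatant.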
# filanesib = compound: CON(C)C(=O)N1N=C(c2cc(F)ccc2F)S[C@@]1(CCCN)c1ccccc1 [filanesib]
# How it was run: as §1
# zotarolimus = compound: CO[C@H]1C[C@@H]2CC[C@@H](C)[C@@](O)(O2)C(=O)C(=O)N2CCCC[C@H]2C(=O)O[C@H]([C@H](C)C[C@@H]2CC[C@H](n3cnnn3)[C@H](OC)C2)CC(=O)[C@H](C)/C=C(\C)[C@@H](O)[C@@H](OC)C(=O)[C@H](C)C[C@H](C)/C=C/C=C/C=C/1C [zotarolimus]
# How it was run: as §1
# idasanutlin = compound: COc1cc(C(=O)O)ccc1NC(=O)[C@@H]1N[C@@H](CC(C)(C)C)[C@](C#N)(c2ccc(Cl)cc2F)[C@H]1c1cccc(Cl)c1F [idasanutlin]
# How it was run: as §1
# alisertib = compound: COc1cc(Nc2ncc3c(n2)-c2ccc(Cl)cc2C(c2c(F)cccc2OC)=NC3)ccc1C(=O)O [alisertib]
# How it was run: as §1
# [2] = compound: COc1cc2nc(-c3cc(F)ccc3O)nc(N[C@@H]3CNC[C@H]3C(C)(C)O)c2cc1OC
# How it was run: as §1
# gefitinib = compound: COc1cc2ncnc(Nc3ccc(F)c(Cl)c3)c2cc1OCCCN1CCOCC1 [gefitinib]
# How it was run: as §1
# [3] = compound: COc1cccc2cc(-c3nc([C@H]4CC[C@H](C(=O)O)CC4)n4ncnc(N)c34)[nH]c12
# How it was run: as §1
# lapatinib = compound: CS(=O)(=O)CCNCc1ccc(-c2ccc3ncnc(Nc4ccc(OCc5cccc(F)c5)c(Cl)c4)c3c2)o1 [lapatinib]
# How it was run: as §1
# pictilisib = compound: CS(=O)(=O)N1CCN(Cc2cc3nc(-c4cccc5[nH]ncc45)nc(N4CCOCC4)c3s2)CC1 [pictilisib]
# How it was run: as §1
# [4] = compound: CS(=O)(=O)c1ccc(-c2cnc(N)c(C(=O)Nc3ccccc3)n2)cc1
# How it was run: as §1
# crizotinib = compound: C[C@@H](Oc1cc(-c2cnn(C3CCNCC3)c2)cnc1N)c1c(Cl)ccc(F)c1Cl [crizotinib]
# How it was run: as §1
# [5] = compound: C[C@@H]1COCCN1C2=NC(=NC(=C2)C3(CC3)S(=O)(=O)C)C4=C5C=CNC5=CC=C4
# How it was run: as §1
# [6] = compound: C[C@H](C1=CC=C(C=C1)C(=O)NC2=C3C=CNC3=NC=C2)N
# How it was run: as §1
# duvelisib = compound: C[C@H](Nc1ncnc2nc[nH]c12)c1cc2cccc(Cl)c2c(=O)n1-c1ccccc1 [duvelisib]
# How it was run: as §1
# gandotinib = compound: Cc1cc(Nc2cc(CN3CCOCC3)c3nc(C)c(Cc4ccc(Cl)cc4F)n3n2)n[nH]1 [gandotinib]
# How it was run: as §1
# tozasertib = compound: Cc1cc(Nc2cc(N3CCN(C)CC3)nc(Sc3ccc(NC(=O)C4CC4)cc3)n2)n[nH]1 [tozasertib]
# How it was run: as §1
# [7] = compound: Cc1cc(SCc2sc(-c3ccc(C(F)(F)F)cc3)nc2C)ccc1OCC(=O)O
# How it was run: as §1
# doramapimod = compound: Cc1ccc(-n2nc(C(C)(C)C)cc2NC(=O)Nc2ccc(OCCN3CCOCC3)c3ccccc23)cc1 [doramapimod]
# How it was run: as §1
# ispinesib = compound: Cc1ccc(C(=O)N(CCCN)[C@@H](c2nc3cc(Cl)ccc3c(=O)n2Cc2ccccc2)C(C)C)cc1 [ispinesib]
# How it was run: as §1
# UniProt Q53EL6, sequence (Q53EL6 whole entry, looked up): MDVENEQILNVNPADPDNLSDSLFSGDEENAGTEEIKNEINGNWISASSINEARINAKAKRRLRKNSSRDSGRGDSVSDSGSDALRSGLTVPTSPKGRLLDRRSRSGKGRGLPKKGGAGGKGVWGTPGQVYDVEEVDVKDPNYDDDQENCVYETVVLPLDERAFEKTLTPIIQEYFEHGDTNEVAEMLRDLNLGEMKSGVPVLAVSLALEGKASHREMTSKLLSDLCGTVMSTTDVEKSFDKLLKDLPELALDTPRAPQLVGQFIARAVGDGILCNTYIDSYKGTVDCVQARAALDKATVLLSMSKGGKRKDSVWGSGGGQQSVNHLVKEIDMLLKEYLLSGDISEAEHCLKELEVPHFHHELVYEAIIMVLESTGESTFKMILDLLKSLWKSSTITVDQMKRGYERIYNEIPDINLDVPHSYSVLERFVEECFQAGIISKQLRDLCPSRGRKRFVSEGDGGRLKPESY
# UniProt Q16401, sequence (Q16401 whole entry, looked up): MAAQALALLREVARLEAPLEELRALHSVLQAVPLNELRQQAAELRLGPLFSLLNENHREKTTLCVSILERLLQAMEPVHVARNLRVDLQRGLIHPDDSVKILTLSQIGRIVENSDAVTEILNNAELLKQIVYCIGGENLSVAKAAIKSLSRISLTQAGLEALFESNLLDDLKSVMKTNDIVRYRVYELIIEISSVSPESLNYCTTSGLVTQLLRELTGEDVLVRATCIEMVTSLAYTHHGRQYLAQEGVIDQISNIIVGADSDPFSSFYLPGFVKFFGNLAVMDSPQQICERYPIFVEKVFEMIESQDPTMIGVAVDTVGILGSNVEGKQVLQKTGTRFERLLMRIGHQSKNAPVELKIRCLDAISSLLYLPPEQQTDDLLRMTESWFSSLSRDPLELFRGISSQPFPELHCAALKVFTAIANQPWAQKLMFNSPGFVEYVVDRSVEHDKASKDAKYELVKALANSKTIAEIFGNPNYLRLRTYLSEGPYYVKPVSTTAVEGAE
# UniProt O15355, sequence (O15355 whole entry, looked up): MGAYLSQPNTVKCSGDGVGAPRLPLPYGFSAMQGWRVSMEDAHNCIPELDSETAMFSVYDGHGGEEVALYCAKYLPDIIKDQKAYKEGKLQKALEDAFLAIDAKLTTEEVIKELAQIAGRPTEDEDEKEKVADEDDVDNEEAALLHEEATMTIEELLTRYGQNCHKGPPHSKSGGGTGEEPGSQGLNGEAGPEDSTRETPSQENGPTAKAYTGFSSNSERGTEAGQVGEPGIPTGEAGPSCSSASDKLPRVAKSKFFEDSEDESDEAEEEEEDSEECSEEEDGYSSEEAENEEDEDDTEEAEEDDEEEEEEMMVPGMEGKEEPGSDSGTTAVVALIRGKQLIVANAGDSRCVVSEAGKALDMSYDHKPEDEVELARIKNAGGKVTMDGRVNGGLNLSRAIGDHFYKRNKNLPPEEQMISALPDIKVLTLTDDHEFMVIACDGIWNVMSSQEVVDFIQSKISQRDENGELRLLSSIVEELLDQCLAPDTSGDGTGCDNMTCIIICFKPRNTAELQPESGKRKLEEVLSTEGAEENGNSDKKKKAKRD
# UniProt Q32M88, sequence (Q32M88 whole entry, looked up): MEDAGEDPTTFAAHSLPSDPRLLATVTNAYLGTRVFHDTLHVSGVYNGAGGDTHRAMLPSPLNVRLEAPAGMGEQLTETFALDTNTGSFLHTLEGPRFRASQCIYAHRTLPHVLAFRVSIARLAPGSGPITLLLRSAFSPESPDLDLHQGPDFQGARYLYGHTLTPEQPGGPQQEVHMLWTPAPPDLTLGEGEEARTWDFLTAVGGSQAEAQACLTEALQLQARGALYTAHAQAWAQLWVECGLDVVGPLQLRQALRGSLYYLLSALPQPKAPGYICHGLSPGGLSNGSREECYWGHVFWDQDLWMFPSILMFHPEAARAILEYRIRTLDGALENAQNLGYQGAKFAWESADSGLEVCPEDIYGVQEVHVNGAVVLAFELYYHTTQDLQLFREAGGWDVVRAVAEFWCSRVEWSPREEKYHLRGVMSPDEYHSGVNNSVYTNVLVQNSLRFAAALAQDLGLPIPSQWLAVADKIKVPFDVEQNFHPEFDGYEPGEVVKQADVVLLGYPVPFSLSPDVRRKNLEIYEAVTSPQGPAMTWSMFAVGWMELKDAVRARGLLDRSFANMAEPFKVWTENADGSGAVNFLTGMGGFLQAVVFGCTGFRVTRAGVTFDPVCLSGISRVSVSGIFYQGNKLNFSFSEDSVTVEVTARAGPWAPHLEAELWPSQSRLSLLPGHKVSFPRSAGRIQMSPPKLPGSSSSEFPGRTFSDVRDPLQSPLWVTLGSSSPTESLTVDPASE
# UniProt Q15172, sequence (Q15172 whole entry, looked up): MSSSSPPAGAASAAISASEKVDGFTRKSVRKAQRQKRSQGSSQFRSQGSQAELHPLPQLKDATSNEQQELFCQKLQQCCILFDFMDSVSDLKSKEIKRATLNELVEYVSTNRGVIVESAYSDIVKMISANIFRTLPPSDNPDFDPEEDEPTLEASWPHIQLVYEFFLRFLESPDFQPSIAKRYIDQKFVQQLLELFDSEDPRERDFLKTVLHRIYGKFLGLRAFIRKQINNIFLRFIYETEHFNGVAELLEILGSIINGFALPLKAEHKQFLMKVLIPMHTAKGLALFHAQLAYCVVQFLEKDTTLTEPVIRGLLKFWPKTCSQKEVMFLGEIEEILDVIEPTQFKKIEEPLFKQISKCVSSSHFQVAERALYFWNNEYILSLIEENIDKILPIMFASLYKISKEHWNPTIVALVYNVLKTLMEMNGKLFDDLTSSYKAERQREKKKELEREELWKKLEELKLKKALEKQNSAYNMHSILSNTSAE
# UniProt Q9P2B2, sequence (Q9P2B2 whole entry, looked up): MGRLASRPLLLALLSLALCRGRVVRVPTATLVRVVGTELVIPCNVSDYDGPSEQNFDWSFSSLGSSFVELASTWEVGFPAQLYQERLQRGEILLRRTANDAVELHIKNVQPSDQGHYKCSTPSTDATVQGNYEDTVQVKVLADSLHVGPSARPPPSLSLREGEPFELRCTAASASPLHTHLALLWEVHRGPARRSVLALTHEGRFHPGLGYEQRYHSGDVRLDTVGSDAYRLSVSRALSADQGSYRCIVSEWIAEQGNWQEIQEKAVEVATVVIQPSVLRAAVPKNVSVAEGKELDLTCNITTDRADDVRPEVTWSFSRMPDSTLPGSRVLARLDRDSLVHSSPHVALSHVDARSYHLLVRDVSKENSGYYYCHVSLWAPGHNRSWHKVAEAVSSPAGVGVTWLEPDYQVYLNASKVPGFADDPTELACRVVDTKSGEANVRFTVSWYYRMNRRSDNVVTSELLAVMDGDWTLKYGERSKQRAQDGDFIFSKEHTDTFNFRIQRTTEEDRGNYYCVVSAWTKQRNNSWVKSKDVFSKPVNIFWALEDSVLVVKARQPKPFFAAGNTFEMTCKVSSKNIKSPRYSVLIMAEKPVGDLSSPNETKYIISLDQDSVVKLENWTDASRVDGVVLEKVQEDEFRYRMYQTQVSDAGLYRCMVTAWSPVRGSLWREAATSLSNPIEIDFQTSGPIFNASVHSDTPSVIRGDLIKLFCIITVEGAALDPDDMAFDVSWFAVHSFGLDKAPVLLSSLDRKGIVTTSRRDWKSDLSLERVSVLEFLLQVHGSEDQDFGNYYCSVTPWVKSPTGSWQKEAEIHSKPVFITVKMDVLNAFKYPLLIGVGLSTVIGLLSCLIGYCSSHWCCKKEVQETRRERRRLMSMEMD
# UniProt Q8N8N7, sequence (Q8N8N7 whole entry, looked up): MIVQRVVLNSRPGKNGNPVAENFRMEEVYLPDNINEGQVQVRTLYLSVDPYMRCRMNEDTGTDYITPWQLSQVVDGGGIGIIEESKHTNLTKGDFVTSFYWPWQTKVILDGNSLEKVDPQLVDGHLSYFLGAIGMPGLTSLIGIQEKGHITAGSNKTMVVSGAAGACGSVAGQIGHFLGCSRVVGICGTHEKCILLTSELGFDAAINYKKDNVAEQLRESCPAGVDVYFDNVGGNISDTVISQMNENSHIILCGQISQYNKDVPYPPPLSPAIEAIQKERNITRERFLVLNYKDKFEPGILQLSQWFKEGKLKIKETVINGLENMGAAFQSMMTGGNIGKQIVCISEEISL
# UniProt O75340, sequence (O75340 whole entry, looked up): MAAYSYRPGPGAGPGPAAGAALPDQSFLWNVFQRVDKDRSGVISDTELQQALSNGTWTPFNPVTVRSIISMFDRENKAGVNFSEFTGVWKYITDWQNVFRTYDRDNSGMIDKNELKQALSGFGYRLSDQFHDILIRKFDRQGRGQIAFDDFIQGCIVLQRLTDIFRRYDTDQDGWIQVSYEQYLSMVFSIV
# UniProt O95394, sequence (O95394 whole entry, looked up): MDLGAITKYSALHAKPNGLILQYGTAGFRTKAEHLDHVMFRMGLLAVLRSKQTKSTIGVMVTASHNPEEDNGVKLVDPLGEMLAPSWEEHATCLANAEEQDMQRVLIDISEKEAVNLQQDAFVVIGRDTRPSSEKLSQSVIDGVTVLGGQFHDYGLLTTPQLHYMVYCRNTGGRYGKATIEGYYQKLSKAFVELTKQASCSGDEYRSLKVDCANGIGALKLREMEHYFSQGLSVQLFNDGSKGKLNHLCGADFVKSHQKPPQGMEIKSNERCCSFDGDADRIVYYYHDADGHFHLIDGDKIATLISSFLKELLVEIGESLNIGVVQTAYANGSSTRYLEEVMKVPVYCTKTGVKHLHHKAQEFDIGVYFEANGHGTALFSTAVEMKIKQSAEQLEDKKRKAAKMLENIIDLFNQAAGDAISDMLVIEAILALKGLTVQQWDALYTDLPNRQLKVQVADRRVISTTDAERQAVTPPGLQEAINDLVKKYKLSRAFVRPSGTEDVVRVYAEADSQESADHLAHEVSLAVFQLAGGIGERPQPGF
Target,log2 fold change [1],log2 fold change (filanesib),log2 fold change (zotarolimus),log2 fold change (idasanutlin),log2 fold change (alisertib),log2 fold change [2],log2 fold change (gefitinib),log2 fold change [3],log2 fold change (lapatinib),log2 fold change (pictilisib),log2 fold change [4],log2 fold change (crizotinib),log2 fold change [5],log2 fold change [6],log2 fold change (duvelisib),log2 fold change (gandotinib),log2 fold change (tozasertib),log2 fold change [7],log2 fold change (doramapimod),log2 fold change (ispinesib)
PPT1 (UniProt P50897),0.021,-0.241 (active),-0.043,0.005,-0.041,-0.041,-0.03,0.074,-0.038,0.052,0.022,-0.57 (active),-0.008,-0.029,0.023,-0.018,-0.012,0.023,-0.004,-0.394 (active)
PPIL4 (UniProt Q8WUA2),-0.001,0.116,0.032,0.101,-0.003,0.015,0.002,-0.005,0.02,0.018,-0.022,-0.013,0.027,-0.01,0.025,0,-0.026,0.021,0.019,-0.017
PGM3 isoform 4 (UniProt O95394),0.052,-0.135,0.007,-0.079,-0.007,0,-0.028,-0.01,-0.014,-0.047,0.025,-0.098,0.04,-0.024,0.043,-0.034,-0.019,0.108,0.016,-0.09
PDCD6 (UniProt O75340),-0.06,-0.124,-0.03,-0.106,0.092,0.047,-0.021,0.013,-0.035,0.038,0.029,-0.047,0.051,-0.021,0.03,-0.056,0.05,0.038,0.002,-0.045
PRKAA1 isoform 2 (UniProt Q13131),0.029,-0.043,-0.007,0.013,-0.047,-0.014,0.004,0.016,-0.008,-0.03,0,-0.156,-0.007,-0.011,0.055,-0.235 (active),-0.044,-0.036,-0.019,-0.003
PTGFRN (UniProt Q9P2B2),0.006,0.129,-0.021,0.073,0.01,0.139,0.025,0.124,0.036,0.122,0.068,0.057,0.063,-0.003,0.122,-0.023,-0.101,-0.065,0.001,0.165
PCNT (UniProt O95613),-0.228,0.006,-0.001,0.075,0.02,0.055,0.085,0.257,-0.174,0.285,0.119,0.023,0.09,0.153,-0.003,0.06,0.032,-0.006,-0.023,-0.099
PDCD4 (UniProt Q53EL6),0.055,-0.153,0.251,-0.161,-0.025,0.018,0.057,0.16,0.032,0.083,0.096,0.09,0.303,0.007,0.133,-0.141,0.126,0.066,-0.047,0.039
PRKD2 isoform 3 (UniProt Q9BZL6),-0.05,-0.037,-0.125,0.078,-0.03,-0.042,-0.159,0.033,-0.011,-0.17,-0.275,-0.39,0.108,-0.111,0.066,0.017,0.048,-0.014,0.023,-0.129
PTGR2 (UniProt Q8N8N7),-0.13,-0.155,0.195,0.122,-0.03,-0.04,0.035,0,0.125,0.313,0.097,-0.075,0.045,0.112,0.049,0.192,0,-0.185,0.223,0.013
PPM1G (UniProt O15355),-0.011,0.014,0.028,0.066,0.019,0.081,0.044,-0.089,-0.052,0.093,0.114,-0.028,0.045,-0.083,0.044,-0.026,0.081,0.171,-0.008,-0.055
PRPF3 (UniProt O43395),0.18,-0.038,-0.048,-0.029,0.031,-0.07,0.06,0.072,-0.02,-0.022,0.009,-0.025,0.114,0.193,0.053,-0.067,0.007,0.174,-0.024,0.025
PXK (UniProt Q7Z7A4),0.105,-0.005,0.021,-0.035,-0.057,0.069,-0.001,0.015,0.03,0.127,-0.06,-0.139,0.032,-0.026,-0.023,-0.042,-0.024,0.011,-0.025,-0.203
PGGHG (UniProt Q32M88),-0.022,0.073,0.024,0.162,-0.123,0.082,-0.062,0.041,-0.08,0.042,0.019,-0.01,0.003,0.175,0.073,-0.039,-0.108,0.049,0.048,0.05
PPP2R5A (UniProt Q15172),0.034,-0.135,0.002,-0.206,-0.064,0.032,-0.043,0.005,0.047,-0.096,-0.018,-0.154,0.014,0.022,0.033,-0.21,-0.049,0.072,-0.019,-0.056
PSMD5 (UniProt Q16401),0.024,-0.046,0.013,-0.055,-0.055,-0.017,-0.013,0,0.017,-0.017,0.008,0.006,0.046,-0.064,-0.023,-0.051,0.043,-0.013,-0.03,0.03
